What all share (assay): NCI-60 one-dose screen, 48 h (100 = growth as untreated, 0 = no growth, -100 = all killed)
Common to all, as to conditions: 10 µM unless noted

For test [1], the system named is NCI-H23 lung.
In test [2] the test system is NCI-H226 lung.
For test [3], the system named is NCI-H322M lung.
Test [4] has as its system HOP-62 NSCLC.
Test [5] relates to NCI-H460 lung.
Test [6] has as its system HOP-92 NSCLC.
The test system of test [7] is NCI-H522 lung.
Test [8] relates to A549/ATCC NSCLC.
In test [9] the test system is 786-0 renal.
The test system of test [10] is COLO 205 colon.
Test [11] has as its system DU-145 prostate.
Test [12] has as its system K-562 leukemia.
Test [13] concerns MALME-3M melanoma.
The subject of test [14] is MDA-MB-231 breast.
Test [15] concerns SF-268 CNS.
For test [16], the system named is SF-295 CNS.
For test [17], the system named is SF-539 CNS.
Test [18] concerns UACC-257 melanoma.
The test system of test [19] is RXF 393 renal.
Test [20] deals with M14 melanoma.

The panel holds about 83,000 compounds, 20% with a hit somewhere; the sample as a whole holds those more often.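 A percent growth of 40 corresponds to 60% growth inhibition; 0 means no net growth; -100 means all cells died. Active threshold: below 10.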 Values without a mark were called inactive. The source made the active and inactive calls.

Regarding `O=c1nc2n(nc1/C=C/c1ccco1)CC(c1ccc(Cl)cc1)=NN2`, the growth in [1] is 93%; in [2], 100%; in test [3] it was 84.2%; in [4], 82.9%; in [5], 108%; in test [6], 87.6%. For the same molecule, the growth in test [7] is 79.4%; in test [8] it was 104%; in test [9] it was 95.7%; in test [10], 110%; in [11] it was 115%; in test [12] it was 53.6%. In addition, the growth in test [13] was 92%; in test [14], 117%; in test [15], 109%; in test [16] it was 97.9%; in test [17], 104%; in test [18], 104%.

With `COc1cccc(C(Cc2ccccc2)Nc2ccccc2)c1OC` (centres undefined), the growth in test [1] was 92.1%; in test [2], 91.3%; in [3] it was 101%; in test [4], 92.6%; in test [5], 101%; in test [6], 77.5%. Further, the growth in test [7] was 65.6%; in [8], 81.4%; in test [9], 95.5%; in test [10], 105%; in [11] it was 109%; in test [12], 90.4%. Further, the growth in test [13] is 98.9%; in test [14], 97.4%; in [19], 109%; in test [15], 101%; in [16], 99.6%; in test [17] it was 104%. Also, the growth in test [18] was 91%; in test [20], 97.2%.

Consider `COc1ccc(/C(=C\c2ccccc2)C(=O)O)cc1OC`, for which the growth in [1] is 93.6%; in test [2], 83.5%; in test [3], 98%; in test [4], 2.18% (active); in test [5], 101%; in test [6], 97.9%. The growth in test [7] was 101%; in test [8], 102%; in [9], 104%; in test [10], 100%; in test [11], 108%; in test [12] it was 134%. Further, the growth is 95.9% in [13]; 89.1% in test [14]; 104% in [19]; 103% in [15]; 101% in test [16]; 103% in test [17]. Also, the results for the growth in test [18] and in test [20] were 99.2% and 98.3%, respectively.

Regarding `[2H]C1([2H])NC([2H])([2H])C([2H])([2H])N(c2ccc(Nc3ncc4cc(C(=O)N(C)C)n(C5CCCC5)c4n3)nc2)C1([2H])[2H]`, the growth in test [1] is 69.9%; in [2] it was 71.2%; in test [3], 78.7%; in [4], 60.3%; in [5] it was 62.7%; in [6], 76.1%. The growth was 82.7% in [7]; 51.5% in test [8]; 61.1% in [9]; 38.3% in [10]; 99.7% in test [11]; 64.6% in test [12]. Besides, the growth was 58.4% in test [13]; 64.9% in [14]; 82.4% in test [19]; 77.4% in test [15]; 72.7% in test [16]; 86.5% in test [17]. The growth in [18] was 61.1%; in [20], 75.2%.

Turning to `Cc1cn(-c2cc(C(=O)Nc3cccc(C#Cc4cccc5[nH]nc(N)c45)c3)cc(C(F)(F)F)c2)cn1`, the growth was 44.1% in test [1]; 33.1% in [2]; 68.4% in test [3]; 45.1% in [4]; 40.6% in test [5]; 26.4% in test [6]. Besides, the growth in test [7] was 51.7%; in test [8], 63.2%; in [9] it was 66.7%; in test [10], 13.8%; in [11], 72.5%; in [12], 5.16% (active). For the same molecule, the growth is -12% (active) in test [13]; 29.8% in [14]; 1.89% (active) in test [19]; 58.6% in [15]; 67.2% in test [16]; 25.3% in test [17]. In addition, the growth in [18] is 18.1%; in test [20] it was 11.5%.

For `COc1cc(COC(=O)CCCCC[P+](c2ccccc2)(c2ccccc2)c2ccccc2)c(OC)c2c1OCO2`, the growth in test [1] was 51.9%; in test [2], 67.6%; in test [3] it was 84.1%; in test [4], 79.2%; in test [5], 64.5%; in test [6] it was 20.1%. Further, the growth was 50.2% in test [7]; 81.2% in test [8]; 91.9% in test [9]; 71.4% in [10]; 83.5% in test [11]; 19.4% in [12]. Also, the growth in [13] was 5.27% (active); in [14] it was 70.2%; in test [15], 75.1%; in [16], 76.9%; in [17] it was 78.2%; in test [18], 15.6%.

On to `CCc1c(Nc2ccc(C)cc2)nc(N)[nH]c1=O`, for which the growth in [1] is 103%; in test [2], 102%; in [3], 103%; in [4], 98.7%; in test [5], 108%; in [6], 93.7%. The growth in [7] was 90.5%; in test [8], 99.5%; in [9], 100%; in test [10], 108%; in [11] it was 111%; in test [12], 94.7%. The growth in test [13] was 98.6%; in test [14], 94.7%; in test [19], 109%; in test [15], 102%; in [16], 98.3%; in test [17], 101%. Further, the growth in test [18] is 102%; in [20], 100%.

Turning to `CC1(C)[C@H](O)CC[C@]2(C)[C@@H]1CC[C@@]13C[C@@H](CC[C@H]12)[C@@](O)(CO)C3`, the growth was 105% in test [1]; 99.7% in test [2]; 113% in test [3]; 103% in [4]; 104% in test [5]; 126% in test [6]. The growth is 92.1% in [7]; 107% in test [8]; -45% (active) in [9]; 119% in test [10]; 117% in [11]; 104% in test [12]. The growth in [13] is 111%; in [14], 114%; in test [15], 108%; in [16] it was 103%; in test [17] it was 106%; in test [18], 107%.

Source of the values: PubChem BioAssay (NCI).
